According to PubChem BioAssay AID1159580 (chemical genetic matrix, 2015):
The campaign covered roughly 5,500 compounds. About 2,000 (36%) were called active. About 18% were inconclusive and are not listed. Cut-off read from the data, not from the text of the source: active = normalized growth mostly below about 0.91 (no sharp cut-off); inconclusive = no clear call, values can overlap the other calls; inactive = mostly above about 0.92. The list shows a part of the results.

Assay: chemical genetic growth profiling, strain panel (AID 1159580);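 note: tested at 20 µM; growth read once vehicle control cultures reached saturation at 30 °C; 1 = growth at the plate median or of vehicle wells; lower values mean less growth of the strain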
Conditions: S. cerevisiae deletion strains, growth OD

Measured: normalized growth

CC(=O)OC1CC23CC24CCC(OC2OCC(O)C(O)C2O)C(C)(C)C4CCC3C2(C)CC3OC4(CC(C)C3C12C)OC(O)C1(C)OC41 (centres undefined)
inactive: locus YAL021C, strain ccr4, stronger effect = lower value 0.995 | locus YAL026C, strain drs2, stronger effect = lower value 1.01 | locus YAL030W, strain snc1, stronger effect = lower value 1 | locus YBL061C, strain skt5, stronger effect = lower value 1.01 | locus YBR009C, strain hhf1, stronger effect = lower value 0.988 | locus YBR023C, strain chs3, stronger effect = lower value 1 | locus YBR171W, strain sec66, stronger effect = lower value 1.02 | locus YBR231C, strain swc5, stronger effect = lower value 1.03 | locus YBR279W, strain paf1, stronger effect = lower value 1 | locus YCL011C, strain gbp2, stronger effect = lower value 1.01 | locus YCL016C, strain dcc1, stronger effect = lower value 0.998 | locus YCL069W, strain vba3, stronger effect = lower value 1.01 | locus YCR088W, strain abp1, stronger effect = lower value 1.01 | locus YDL005C, strain med2, stronger effect = lower value 1.02 | locus YDL040C, strain nat1, stronger effect = lower value 1 | locus YDR001C, strain nth1, stronger effect = lower value 1 | locus YDR069C, strain doa4, stronger effect = lower value 1.01 | locus YDR137W, strain rgp1, stronger effect = lower value 0.99 | locus YDR159W, strain sac3, stronger effect = lower value 1.04 | locus YDR195W, strain ref2 1 | locus YDR297W, strain sur2, stronger effect = lower value 1.01 | locus YDR334W, strain swr1, stronger effect = lower value 1.01 | locus YDR335W, strain msn5, stronger effect = lower value 1.01 | locus YDR392W, strain spt3, stronger effect = lower value 0.936 | locus YEL003W, strain gim4, stronger effect = lower value 1.01 | locus YEL037C, strain rad23, stronger effect = lower value 1 | locus YEL061C, strain CIN8 (second series), stronger effect = lower value 1.01 | locus YER015W, strain faa2, stronger effect = lower value 1.02 | locus YER016W, strain bim1, stronger effect = lower value 1.01 | locus YER111C, strain swi4, stronger effect = lower value 0.999 | locus YER155C, strain BEM2 (second series), stronger effect = lower value 1.07 | locus YFR010W, strain ubp6, stronger effect = lower value 1.03 | locus YGL167C, strain pmr1, stronger effect = lower value 0.996 | locus YGL173C, strain kem1, stronger effect = lower value 1.01 | locus YGL227W, strain vid30, stronger effect = lower value 1.01 | locus YGL240W, strain doc1, stronger effect = lower value 1.04 | locus YGL253W, strain hxk2, stronger effect = lower value 1 | locus YHR013C, strain ard1, stronger effect = lower value 0.998 | locus YHR027C, strain rpn1, stronger effect = lower value 1 | locus YHR142W, strain chs7, stronger effect = lower value 0.978 | locus YJL092W, strain hpr5, stronger effect = lower value 1.02 | locus YJL095W, strain BCK1 (second series), stronger effect = lower value 1.01 | locus YJL115W, strain asf1, stronger effect = lower value 1.01 | locus YJL129C, strain trk1, stronger effect = lower value 1 | locus YJL154C, strain vps35, stronger effect = lower value 1.01 | locus YJL164C, strain tpk1, stronger effect = lower value 0.972 | locus YJL166W, strain qcr8, stronger effect = lower value 1.01 | locus YJL187C, strain SWE1, stronger effect = lower value 0.996 | locus YKL160W, strain elf1, stronger effect = lower value 0.998 | locus YKR026C, strain gcn3, stronger effect = lower value 1.01 | locus YKR091W, strain srl3, stronger effect = lower value 1 | locus YLL001W, strain dnm1, stronger effect = lower value 1.01 | locus YLL026W, stronger effect = lower value 1.02 | locus YLL041C, strain sdh2, stronger effect = lower value 0.997 | locus YLR027C, strain aat2, stronger effect = lower value 0.997 | locus YLR221C, strain rsa3, stronger effect = lower value 1.04 | locus YLR258W, strain gsy2, stronger effect = lower value 1 | locus YLR262C, strain YPT6 (second series), stronger effect = lower value 1.02 | locus YLR320W, strain mms22, stronger effect = lower value 1.04 | locus YLR342W, strain FKS1, stronger effect = lower value 1 | locus YLR357W, strain rsc2, stronger effect = lower value 1.05 | locus YLR370C, strain arc18, stronger effect = lower value 1.01 | locus YLR384C, strain iki3, stronger effect = lower value 0.998 | locus YML120C, strain ndi1, stronger effect = lower value 0.98 | locus YMR058W, strain fet3, stronger effect = lower value 1.03 | locus YMR125W, strain sto1, stronger effect = lower value 0.985 | locus YMR129W, stronger effect = lower value 1 | locus YMR205C, strain PFK2, stronger effect = lower value 0.994 | locus YMR231W, strain pep5, stronger effect = lower value 1.01 | locus YNL071W, strain lat1, stronger effect = lower value 0.999 | locus YNL209W, strain ssb2, stronger effect = lower value 0.987 | locus YNL248C, strain rpa49, stronger effect = lower value 1.07 | locus YNL322C, strain KRE1 (second series), stronger effect = lower value 1.01 | locus YNR049C, strain mso1, stronger effect = lower value 1.02 | locus YOR001W, strain rrp6, stronger effect = lower value 1.04 | locus YOR070C, strain gyp1, stronger effect = lower value 1.02 | locus YOR080W, strain dia2, stronger effect = lower value 1 | locus YOR083W, strain WHI5, stronger effect = lower value 0.993 | locus YOR106W, strain vam3, stronger effect = lower value 0.975 | locus YOR265W, strain rbl2, stronger effect = lower value 1 | locus YOR270C, strain vph1, stronger effect = lower value 0.906 | locus YOR290C, strain snf2, stronger effect = lower value 0.959 | locus YPL051W, strain arl3, stronger effect = lower value 1.03 | locus YPL078C, strain atp4, stronger effect = lower value 0.963 | locus YPL106C, strain sse1, stronger effect = lower value 1.02 | locus YPL240C, strain hsp82, stronger effect = lower value 1.02

C=CC(C)(C)c1c2c(c(O)c3c(=O)c4ccc(O)c(O)c4oc13)C=CC(C)(C)O2
active: locus YDL035C, strain GPR1, stronger effect = lower value 0.601 | locus YDL074C, strain BRE1, stronger effect = lower value 0.615 | locus YDL192W, strain arf1, stronger effect = lower value 0.829 | locus YDR150W, strain NUM1, stronger effect = lower value 0.78 | locus YDR162C, strain NBP2, stronger effect = lower value 0.444 | locus YDR318W, strain mcm21, stronger effect = lower value 0.886 | locus YDR388W, stronger effect = lower value 0.918 | locus YER155C, strain BEM2, stronger effect = lower value 0.817 | locus YER167W, strain BCK2, stronger effect = lower value 0.871 | locus YGL086W, strain mad1, stronger effect = lower value 0.794 | locus YGL248W, strain PDE1, stronger effect = lower value 0.847 | locus YGR135W, strain pre9, stronger effect = lower value 0.891 | locus YHR129C, strain ARP1, stronger effect = lower value 0.726 | locus YHR200W, strain rpn10, stronger effect = lower value 0.894 | locus YIL066C, strain RNR3, stronger effect = lower value 0.413 | locus YIL073C, strain SPO22, stronger effect = lower value 0.424 | locus YJL095W, strain BCK1, stronger effect = lower value 0.767 | locus YJL187C, strain SWE1 (second series), stronger effect = lower value 0.81 | locus YKR001C, strain vps1, stronger effect = lower value 0.783 | locus YLR039C, strain RIC1, stronger effect = lower value 0.581 | locus YLR058C, strain SHM2, stronger effect = lower value 0.867 | locus YLR262C, strain YPT6, stronger effect = lower value 0.544 | locus YLR268W, strain sec22, stronger effect = lower value 0.812 | locus YLR330W, strain CHS5, stronger effect = lower value 0.9 | locus YLR342W, strain FKS1 (second series), stronger effect = lower value 0.4 | locus YLR371W, strain rom2, stronger effect = lower value 0.799 | locus YLR418C, strain cdc73, stronger effect = lower value 0.51 | locus YML016C, strain PPZ1, stronger effect = lower value 0.873 | locus YMR223W, strain ubp8, stronger effect = lower value 0.891 | locus YMR307W, strain GAS1, stronger effect = lower value 0.428 | locus YNL067W, strain RPL9B, stronger effect = lower value 0.843 | locus YNL233W, strain BNI4, stronger effect = lower value 0.582 | locus YNL307C, strain MCK1, stronger effect = lower value 0.799 | locus YOL006C, strain TOP1, stronger effect = lower value 0.275 | locus YOR061W, strain CKA2, stronger effect = lower value 0.78 | locus YOR069W, strain VPS5, stronger effect = lower value 0.873 | locus YOR184W, strain ser1, stronger effect = lower value 0.76 | locus YPL055C, strain LGE1, stronger effect = lower value 0.451 | locus YPR163C, strain tif3, stronger effect = lower value 0.796 | locus YPR167C, strain met16, stronger effect = lower value 0.916 | strain wtn01, stronger effect = lower value 0.839
inactive: locus YBR021W, strain FUR4, stronger effect = lower value 0.893 | locus YBR229C, strain ROT2, stronger effect = lower value 1 | locus YCL029C, strain bik1, stronger effect = lower value 0.992 | locus YDL101C, strain DUN1, stronger effect = lower value 0.929 | locus YDL185W, strain tfp1, stronger effect = lower value 0.996 | locus YDR101C, strain arx1, stronger effect = lower value 0.973 | locus YDR502C, strain sam2, stronger effect = lower value 0.948 | locus YER110C, stronger effect = lower value 1 | locus YGL078C, strain dbp3, stronger effect = lower value 0.975 | locus YGR252W, strain gcn5, stronger effect = lower value 0.823 | locus YHR079C, strain IRE1 (second series), stronger effect = lower value 1 | locus YHR094C, strain hxt1, stronger effect = lower value 1.01 | locus YIL125W, strain kgd1, stronger effect = lower value 0.984 | locus YIR030C, strain dcg1, stronger effect = lower value 1 | locus YJL134W, strain LCB3, stronger effect = lower value 0.987 | locus YJL168C, strain set2, stronger effect = lower value 0.99 | locus YKL009W, strain mrt4, stronger effect = lower value 0.938 | locus YKL068W, stronger effect = lower value 0.996 | locus YKL085W, strain MDH1 (second series), stronger effect = lower value 0.978 | locus YKL085W, strain MDH1, stronger effect = lower value 0.978 | locus YLR102C, strain apc9, stronger effect = lower value 1.01 | locus YML032C, strain rad52, stronger effect = lower value 0.954 | locus YML124C, strain tub3, stronger effect = lower value 1.02 | locus YMR078C, strain ctf18, stronger effect = lower value 0.984 | locus YMR263W, strain SAP30, stronger effect = lower value 0.92 | locus YNL250W, strain rad50, stronger effect = lower value 1.03 | locus YNL271C, strain bni1, stronger effect = lower value 0.992 | locus YNL298W, strain CLA4, stronger effect = lower value 1 | locus YNR052C, strain pop2, stronger effect = lower value 0.93 | locus YOL012C, strain htz1 0.242 | locus YOL147C, strain pex11, stronger effect = lower value 0.943 | locus YOR136W, strain idh2, stronger effect = lower value 0.97 | locus YOR144C, strain elg1, stronger effect = lower value 0.983 | locus YOR316C, strain cot1, stronger effect = lower value 0.986 | locus YPL241C, strain CIN2, stronger effect = lower value 0.952 | locus YPR119W, strain clb2, stronger effect = lower value 1.01 | locus YPR141C, strain kar3, stronger effect = lower value 1
